Measurements as given in PubChem BioAssay (NCATS).
Inconclusive results are not listed. Active and inactive are the calls of the source. Unless noted, the call rests on the fitted dose curve; in most records, active means well fitted curve in the direction sought with a large enough effect; inconclusive means small, poorly fitted or top-dose-only effect, or another doubt; inactive means no such curve, though single readings can be large; an effect the other way counts as inactive or inconclusive.

Tests used:
[1] = Quantitative high throughput screen for delayed death inhibitors of the malarial parasite plastid, 96 hour incubation (AID 488745); further: nearly all actives have a fitted effect of over 70% in size; further: potency means the concentration at half of the fitted maximal effect
Procedure, shortened: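 P. falciparum carrying an integrated firefly luciferase reporter, grown in erythrocytes (2% hematocrit, 0.1% parasitemia final) in RPMI 1640/0.5% Albumax, was exposed to compound for 96 h (two generations) at 37 C, 5% CO2. Luminescence decrease indicated growth inhibition.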

[2] = Quantitative high throughput screen for delayed death inhibitors of the malarial parasite plastid, 48 hour incubation (AID 488752); further: nearly all actives have a fitted effect of over 65% in size; further: potency means the concentration at half of the fitted maximal effect
Procedure, shortened: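 Erythrocytes infected with P. falciparum carrying an integrated firefly luciferase reporter (2% hematocrit, 0.1% parasitemia final) were exposed to compounds in RPMI 1640/0.5% Albumax for 48 h at 37 C, 5% CO2. Growth inhibition was scored as reduced luminescence.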

[3] = molecular target: Thioredoxin reductase 1, cytoplasmic (Rattus norvegicus) (UniProt O89049); assay: qHTS Assay for Substrates of Mammalian Selenoprotein Thioredoxin Reductase 1 (TrxR1) (AID 488772);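 further: NADPH fluorescence in the first read after selenite addition and not the 8 min delta; series mostly up to about 57 µM; 0% is about no effect; a drop in NADPH fluorescence below the no-compound background marks a TrxR1 substrate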
Chain of Thioredoxin reductase 1, cytoplasmic (Rattus norvegicus) (O89049 whole entry, looked up): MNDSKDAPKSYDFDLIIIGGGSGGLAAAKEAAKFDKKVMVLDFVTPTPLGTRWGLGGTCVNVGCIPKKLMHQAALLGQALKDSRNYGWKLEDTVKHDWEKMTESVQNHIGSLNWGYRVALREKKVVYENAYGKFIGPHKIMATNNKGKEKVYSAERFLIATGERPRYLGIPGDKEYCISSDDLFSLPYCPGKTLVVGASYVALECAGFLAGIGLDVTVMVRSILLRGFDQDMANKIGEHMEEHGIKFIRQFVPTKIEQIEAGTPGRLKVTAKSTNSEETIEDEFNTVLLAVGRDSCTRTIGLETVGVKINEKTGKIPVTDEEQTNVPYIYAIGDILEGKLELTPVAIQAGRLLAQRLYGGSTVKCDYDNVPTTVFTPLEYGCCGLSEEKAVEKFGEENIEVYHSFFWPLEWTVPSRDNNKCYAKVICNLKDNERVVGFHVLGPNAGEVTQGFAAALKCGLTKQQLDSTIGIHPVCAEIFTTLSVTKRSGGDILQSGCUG
Procedure, shortened: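 Quantitative HTS in Tris-HCl buffer at pH 7.5 with EDTA and Tween-20, using rat TrxR1, 400 uM NADPH and 400 uM selenite (final). A fall in initial NADPH fluorescence relative to background marked substrate behaviour.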

[4] = molecular target: Thioredoxin reductase 1, cytoplasmic (Rattus norvegicus) (UniProt O89049); assay: qHTS Assay for Inhibitors of Mammalian Selenoprotein Thioredoxin Reductase 1 (TrxR1) (AID 488773); conditions: Potency: inhibition; further: nearly all actives have a fitted effect of over 40% in size; further: potency means the concentration at half of the fitted maximal effect
Procedure, shortened: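 Steps: enzyme (90 nM) plus NADPH (400 uM final), 5 min at ~22 deg C; compound added, 15 min; selenite (400 uM final) added; fluorescence followed for 8 min. Concentration-response curves derived from the normalized delta values.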

[5] = molecular target: Flap endonuclease 1 (Homo sapiens) (UniProt P39748); assay: qHTS Validation Assay for the Inhibitors of Human Flap endonuclease 1 (FEN1) (AID 488816); further: on the % scale 0 is the no-effect control and ±100 the full control effect
Chain of Flap endonuclease 1 (Homo sapiens) (P39748 whole entry, looked up): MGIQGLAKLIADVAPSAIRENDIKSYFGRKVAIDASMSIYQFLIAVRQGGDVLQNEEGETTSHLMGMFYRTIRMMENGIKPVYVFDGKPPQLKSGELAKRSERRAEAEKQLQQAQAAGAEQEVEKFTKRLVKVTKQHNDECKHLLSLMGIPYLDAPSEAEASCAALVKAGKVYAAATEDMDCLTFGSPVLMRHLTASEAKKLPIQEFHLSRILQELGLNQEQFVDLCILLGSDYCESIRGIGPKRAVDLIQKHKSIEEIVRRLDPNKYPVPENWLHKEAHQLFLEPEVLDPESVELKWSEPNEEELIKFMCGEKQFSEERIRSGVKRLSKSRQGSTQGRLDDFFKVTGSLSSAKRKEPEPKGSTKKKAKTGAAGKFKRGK
Procedure, shortened: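 Readings taken at 0 and 15 min after starting the reaction with 50 nM (final) substrate supplied the signal. Compounds had first sat with 10 nM FEN1 reagent for 15 min at room temperature. Values come from Hill-equation concentration-response fits.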

[6] = molecular target: M-phase phosphoprotein 8 (Homo sapiens) (UniProt Q99549); assay: qHTS Validation Assay for Inhibitors for MPP8 Chromodomain Interactions with Methylated Histone Tails (AID 488949);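 further: AlphaScreen signal from MPP8 chromodomain bound to biotinylated H3K9me3 peptide; top concentration of the series differs between compounds; on the % scale 0 is the no-effect control and ±100 the full control effect; nearly all actives have a fitted effect of over 55% in size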
Procedure, shortened: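 AlphaScreen proximity signal from streptavidin donor and Ni-chelate acceptor beads (10 ug/mL each) reported binding of MPP8 to trimethyl-K9 H3(1-18) peptide, both at 50 nM. The complex formed 30 min before a 30 min compound exposure at room temperature, in PBS pH 7.4.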

[7] = molecular target: Methanococcus maripaludis chaperonin (MmCpn) (UniProt Q6LX38); assay: High-Throughput Screening for Modulators of Cytosolic Chaperonin Activity: MmCpn Primary Screen (AID 488978);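 further: 50 nM MmCpn enzyme hydrolysing 30 µM ATP at 37 °C; 0% is about no effect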
Chain of Methanococcus maripaludis chaperonin (MmCpn) (Q6LX38 1-543): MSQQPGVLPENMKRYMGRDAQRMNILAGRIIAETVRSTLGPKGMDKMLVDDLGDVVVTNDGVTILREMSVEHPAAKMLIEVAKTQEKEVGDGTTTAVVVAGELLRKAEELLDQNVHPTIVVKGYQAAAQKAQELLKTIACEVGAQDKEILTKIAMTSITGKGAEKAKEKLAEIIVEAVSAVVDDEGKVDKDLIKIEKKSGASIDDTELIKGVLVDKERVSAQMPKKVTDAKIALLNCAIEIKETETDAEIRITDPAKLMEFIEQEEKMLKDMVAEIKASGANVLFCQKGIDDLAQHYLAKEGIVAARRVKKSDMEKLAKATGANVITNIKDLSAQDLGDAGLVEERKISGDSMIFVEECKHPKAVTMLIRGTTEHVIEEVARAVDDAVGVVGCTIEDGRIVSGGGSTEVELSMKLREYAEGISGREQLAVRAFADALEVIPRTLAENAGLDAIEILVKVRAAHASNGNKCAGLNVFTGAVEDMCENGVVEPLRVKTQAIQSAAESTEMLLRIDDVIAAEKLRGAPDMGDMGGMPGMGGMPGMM
Procedure, shortened: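 ATPase activity of 50 nM MmCpn was assayed with 30 uM ATP, 10 minutes at 37C, after a 5 min compound preincubation at room temperature. ADP production was read as HTRF emission at 590 and 665 nm.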

[8] = molecular target: Transient receptor potential cation channel subfamily V member 1 (Homo sapiens) (UniProt Q8NER1); assay: HTS Assay for Compounds that Act as Enhancers of the Vanilloid Receptor 1 (AID 488979); further: 0% is about no effect
Chain of Transient receptor potential cation channel subfamily V member 1 (Homo sapiens) (Q8NER1 whole entry, looked up): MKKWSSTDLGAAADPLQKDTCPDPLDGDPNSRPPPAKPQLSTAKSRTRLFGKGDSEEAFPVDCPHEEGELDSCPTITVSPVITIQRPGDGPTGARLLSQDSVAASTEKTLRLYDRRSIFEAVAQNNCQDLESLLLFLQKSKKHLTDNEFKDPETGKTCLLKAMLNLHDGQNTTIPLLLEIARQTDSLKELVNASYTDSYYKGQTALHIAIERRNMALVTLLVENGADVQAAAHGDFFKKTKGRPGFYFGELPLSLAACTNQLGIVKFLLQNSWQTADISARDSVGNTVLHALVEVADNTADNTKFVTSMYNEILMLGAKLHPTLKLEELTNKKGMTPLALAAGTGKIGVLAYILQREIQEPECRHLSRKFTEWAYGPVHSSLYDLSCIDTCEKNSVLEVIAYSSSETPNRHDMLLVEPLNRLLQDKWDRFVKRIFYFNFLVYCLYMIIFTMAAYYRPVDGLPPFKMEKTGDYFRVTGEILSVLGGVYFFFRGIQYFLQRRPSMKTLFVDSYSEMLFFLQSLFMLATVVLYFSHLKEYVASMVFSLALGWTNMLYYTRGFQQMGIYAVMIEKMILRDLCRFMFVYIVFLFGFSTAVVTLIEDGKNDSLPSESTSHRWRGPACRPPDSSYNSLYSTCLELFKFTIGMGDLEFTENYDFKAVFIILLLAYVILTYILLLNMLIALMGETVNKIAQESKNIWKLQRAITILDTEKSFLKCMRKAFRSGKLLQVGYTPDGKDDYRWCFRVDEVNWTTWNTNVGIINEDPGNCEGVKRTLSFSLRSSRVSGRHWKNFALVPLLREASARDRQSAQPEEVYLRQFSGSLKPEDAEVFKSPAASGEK
Procedure, shortened: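 Calcium influx kinetics via Fluo-8 (480/520 nm) in TRPV1-expressing cells, 2000/well cultured overnight at 35.5C. Compound-alone read 3 min (agonist phase), followed by EC20 capsaicin challenge for 2 min (enhancer phase).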

[9] = molecular target: Thyrotropin receptor (Homo sapiens) (UniProt P16473); assay: qHTS Assay for Antagonists of the Thyroid Stimulating Hormone Receptor (AID 488980); further: series mostly up to about 58 µM; 0% is about no effect
Procedure, shortened: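 Inhibition of cAMP raised by EC80 TSH (4 nM final) was read by HTRF, with lysate cAMP competing against cAMP-d2 for cryptate antibody after 30 min at room temperature. The cells were transfected HEK293 held in phosphodiesterase inhibitor RO 20-1724 at 70 uM.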

[10] = molecular target: D(1A) dopamine receptor (Homo sapiens) (UniProt P21728); assay: HTS Assay for Allosteric Agonists of the Human D1 Dopamine Receptor: Primary Screen for Agonists (AID 488981); further: 0% is about no effect
Chain of D(1A) dopamine receptor (Homo sapiens) (P21728 whole entry, looked up): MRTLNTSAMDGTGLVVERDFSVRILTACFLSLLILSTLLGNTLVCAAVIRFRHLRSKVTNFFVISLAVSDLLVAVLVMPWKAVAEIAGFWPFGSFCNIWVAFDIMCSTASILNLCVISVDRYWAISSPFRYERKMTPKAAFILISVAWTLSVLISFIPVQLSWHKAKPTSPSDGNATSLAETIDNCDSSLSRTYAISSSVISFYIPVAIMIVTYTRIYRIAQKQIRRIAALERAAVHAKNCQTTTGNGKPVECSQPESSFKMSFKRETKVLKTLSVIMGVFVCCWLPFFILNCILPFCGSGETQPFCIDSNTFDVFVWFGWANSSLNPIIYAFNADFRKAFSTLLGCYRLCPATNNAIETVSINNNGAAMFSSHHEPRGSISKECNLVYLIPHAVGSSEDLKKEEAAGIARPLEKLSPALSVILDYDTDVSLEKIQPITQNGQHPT
Procedure, shortened: (§1)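 Calcium flux in an inducible, force-coupled HEK293 Trex D1 line (overnight at 30 C): agonist mode is the 180 s kinetic read after compound; potentiator mode is the following 180 s read after dopamine at EC20.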

[11] = molecular target: D(1A) dopamine receptor (Homo sapiens) (UniProt P21728); assay: HTS Assay for Allosteric Agonists of the Human D1 Dopamine Receptor: Primary Screen for Potentiators (AID 488982); further: 0% is about no effect
Procedure, shortened: as §1

[12] = molecular target: D(1A) dopamine receptor (Homo sapiens) (UniProt P21728); assay: HTS Assay for Allosteric Agonists of the Human D1 Dopamine Receptor: Primary Screen for Antagonists (AID 488983);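 further: calcium flux response to an EC80 dopamine challenge measured with no-wash dye; on the % scale 0 is the no-effect control and ±100 the full control effect; nearly all actives have a fitted effect of over 65% in size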
Procedure, shortened: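 Tetracycline-induced HEK293 T-REx cells expressing force-coupled D1 were plated overnight at 30 C, dye-loaded for calcium, and read kinetically. Compounds were pinned in, then an EC80 dopamine challenge followed after 180 s to reveal antagonism.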

[13] = Validation screen for small molecules that induce genotoxicity in human embryonic kidney (HEK293T) cells expressing luciferase-tagged ELG1 (AID 493106); further: 0% is about no effect
Procedure, shortened: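 HEK293T cells expressing luciferase-tagged ELG1 were exposed to compound or DMSO vehicle for 16 hr at 37 °C, 5% CO2. Genotoxic stress raises ELG1 levels, so increased luciferase signal after ONE-Glo addition and 30 min at room temperature marks hits.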

[14] = molecular target: Thyrotropin-releasing hormone receptor (Homo sapiens) (UniProt P34981); assay: qHTS for Small Molecule Agonists and Allosteric Enhancers of Human TRH Receptor: Validation Screen for Agonists (AID 493127;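 active means calcium activation more than 3 SD above the typical response in the agonist read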;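 further: intracellular calcium rise by fluo-8 fluorescence before TRH EC20 addition; 0% is about no effect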); conditions: TRH receptor agonist cell assay; at 2 µM; stronger effect = higher value
Chain of Thyrotropin-releasing hormone receptor (Homo sapiens) (P34981 whole entry, looked up): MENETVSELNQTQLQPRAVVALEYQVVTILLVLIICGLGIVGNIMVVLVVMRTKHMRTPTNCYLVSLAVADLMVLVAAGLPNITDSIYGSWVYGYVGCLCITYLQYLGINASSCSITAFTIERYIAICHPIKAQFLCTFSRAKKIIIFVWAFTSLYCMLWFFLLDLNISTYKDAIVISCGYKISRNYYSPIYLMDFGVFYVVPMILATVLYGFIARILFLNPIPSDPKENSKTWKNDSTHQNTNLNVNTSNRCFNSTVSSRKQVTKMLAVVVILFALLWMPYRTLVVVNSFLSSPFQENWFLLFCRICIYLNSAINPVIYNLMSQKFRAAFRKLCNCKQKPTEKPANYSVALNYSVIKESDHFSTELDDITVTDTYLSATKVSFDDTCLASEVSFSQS
Procedure, shortened: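 TRHR-expressing cells were plated overnight in serum-containing medium, then loaded with fluo-8 calcium dye at room temperature for 30 min–1.5 h. After a 10 s baseline, compound was pin-transferred and calcium fluorescence (ex 480/em 530) read kinetically for agonist response.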

[15] = Nrf2 qHTS screen for inhibitors: Validation (AID 493153; active means well fitted inhibition curve with a large enough effect in the main read-out, with a control signal flat, not every such curve was filed as active; further: potency means the concentration at half of the fitted maximal effect); conditions: Potency: luciferase luminescence; viability change: measured here: cytotoxicity max response
Procedure, shortened: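 A549 cells carrying an ARE-driven firefly luciferase reporter, in 5% FBS OPTI-MEM, were treated with compounds in concentration-response for 18-24 h at 37°C. Viability was read by CellTiter-Fluor fluorescence, then Nrf2 activity by luciferase luminescence.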

[16] = qHTS for Inhibitors of Cell Surface uPA Generation: Validation Assay (AID 493164);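 further: RAW 264.7 macrophage cells exposed to compound for 18 h; 0% is about no effect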
Procedure, shortened: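 RAW 264.7, 4000 cells/well, o/n plating; cpd 7-pt 1:5 dilution 2.45 nM–38.3 uM final; 18 h, 37 C/5% CO2; ATP-Lite, 5 s luminescence exposure.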

[17] = molecular target: Chromobox protein homolog 1 (Homo sapiens) (UniProt P83916); assay: qHTS Validation Assay for Inhibitors of HP1-beta Chromodomain Interactions with Methylated Histone Tails (AID 488953); further: nearly all actives have a fitted effect of over 50% in size; further: potency means the concentration at half of the fitted maximal effect
Procedure, shortened: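 HP1-beta (50 nM) was preincubated 30 min at room temperature with biotinylated H3(1-18)K9me3 peptide (50 nM) in PBS pH 7.4, 0.01% Tween-20, then with compounds 30 min. AlphaScreen signal was read after streptavidin donor/nickel chelate acceptor beads (10 ug/mL final).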

[18] = molecular target: ATPase family AAA domain-containing protein 5 (Homo sapiens) (UniProt Q96QE3); assay: Validation screen for small molecules that inhibit ELG1-dependent DNA repair in human embryonic kidney (HEK293T) cells expressing luciferase-tagged ELG1 (AID 493107);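 further: cells co-treated with the DNA-damaging agent 5-fluorouridine alongside compound; series mostly up to about 46 µM; on the % scale 0 is the no-effect control and ±100 the full control effect; inhibitors lower the ELG1-luciferase luminescence signal; nearly all actives have a fitted effect of over 70% in size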
Chain of ATPase family AAA domain-containing protein 5 (Homo sapiens) (Q96QE3 whole entry, looked up, the tested form may be a part): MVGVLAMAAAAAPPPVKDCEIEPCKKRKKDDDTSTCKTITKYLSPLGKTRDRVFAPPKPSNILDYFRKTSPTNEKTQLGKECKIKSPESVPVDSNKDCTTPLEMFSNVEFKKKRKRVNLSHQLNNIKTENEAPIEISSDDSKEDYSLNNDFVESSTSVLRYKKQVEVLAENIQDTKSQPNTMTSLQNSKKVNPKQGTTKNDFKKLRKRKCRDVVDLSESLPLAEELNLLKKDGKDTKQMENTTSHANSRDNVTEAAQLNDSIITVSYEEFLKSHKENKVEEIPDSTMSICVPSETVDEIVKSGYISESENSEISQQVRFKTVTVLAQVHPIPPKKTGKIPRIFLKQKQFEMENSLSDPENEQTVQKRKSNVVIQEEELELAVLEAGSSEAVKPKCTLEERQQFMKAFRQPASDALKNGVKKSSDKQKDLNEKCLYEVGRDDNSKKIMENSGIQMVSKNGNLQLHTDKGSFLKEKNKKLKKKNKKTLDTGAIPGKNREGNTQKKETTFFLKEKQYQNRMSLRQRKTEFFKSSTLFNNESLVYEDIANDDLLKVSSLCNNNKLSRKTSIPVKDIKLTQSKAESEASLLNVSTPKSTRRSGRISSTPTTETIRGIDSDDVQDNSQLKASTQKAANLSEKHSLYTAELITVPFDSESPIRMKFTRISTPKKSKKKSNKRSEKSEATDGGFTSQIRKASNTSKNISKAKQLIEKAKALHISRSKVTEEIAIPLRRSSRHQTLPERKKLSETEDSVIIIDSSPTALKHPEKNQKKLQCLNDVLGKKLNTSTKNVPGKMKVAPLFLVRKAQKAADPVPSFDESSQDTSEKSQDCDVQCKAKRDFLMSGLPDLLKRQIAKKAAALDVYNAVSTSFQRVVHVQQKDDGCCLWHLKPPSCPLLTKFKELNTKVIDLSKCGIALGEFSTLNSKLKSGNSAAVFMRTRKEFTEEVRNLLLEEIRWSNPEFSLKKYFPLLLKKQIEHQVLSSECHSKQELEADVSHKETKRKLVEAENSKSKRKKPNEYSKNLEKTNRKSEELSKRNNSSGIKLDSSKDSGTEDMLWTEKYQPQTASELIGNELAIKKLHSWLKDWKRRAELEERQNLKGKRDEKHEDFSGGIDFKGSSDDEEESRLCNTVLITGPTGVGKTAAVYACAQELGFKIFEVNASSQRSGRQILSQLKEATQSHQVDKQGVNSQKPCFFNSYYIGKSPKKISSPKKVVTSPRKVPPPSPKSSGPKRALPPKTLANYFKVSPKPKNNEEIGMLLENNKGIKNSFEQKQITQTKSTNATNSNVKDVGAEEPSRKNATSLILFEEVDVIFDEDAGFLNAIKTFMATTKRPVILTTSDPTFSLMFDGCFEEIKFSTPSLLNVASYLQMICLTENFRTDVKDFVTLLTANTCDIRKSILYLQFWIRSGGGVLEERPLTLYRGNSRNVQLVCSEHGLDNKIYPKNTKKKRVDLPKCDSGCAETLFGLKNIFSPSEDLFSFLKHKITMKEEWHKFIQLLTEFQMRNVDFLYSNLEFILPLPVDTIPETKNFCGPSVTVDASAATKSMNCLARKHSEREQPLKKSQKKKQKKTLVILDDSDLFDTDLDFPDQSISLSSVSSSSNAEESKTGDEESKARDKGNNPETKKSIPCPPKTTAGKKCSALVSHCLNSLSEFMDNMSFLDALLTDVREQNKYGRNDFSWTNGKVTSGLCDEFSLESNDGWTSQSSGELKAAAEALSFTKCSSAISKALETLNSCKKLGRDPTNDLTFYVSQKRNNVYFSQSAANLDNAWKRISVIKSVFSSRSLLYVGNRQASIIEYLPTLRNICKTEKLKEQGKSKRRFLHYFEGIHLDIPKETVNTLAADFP
Procedure, shortened: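 HEK293T cells expressing luciferase-tagged ELG1 were co-treated with 5-fluorouridine and compound or DMSO for 16 hr at 37 °C, 5% CO2. Luciferase activity was then read with ONE-Glo after 30 min at room temperature; suppressed signal indicates blocked ELG1 function.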

C=CCN1CC[C@]23c4c5ccc(O)c4O[C@@H]2/C(=N/N=C2\CC[C@@]4(O)C6Cc7ccc(O)c8c7[C@@]4(CCN6CC=C)[C@@H]2O8)CC[C@@]3(O)C1C5
-1.45%: viability change [15]
active: Potency [1] 2.94 µM | Potency [2] 3.29 µM | Potency [4] 11.9 µM
inactive: outcome [3] | Potency [5] | Potency [6] | outcome [7] | outcome [8] | outcome [9] | Potency [10] | Potency [11] | Potency [12] | Potency [13] | activation [14] 2.38% | Potency [15] | outcome [16]

C/C(O)=C(\C#N)C(=O)Nc1cc(Br)ccc1Br
inactive: Potency [1] | Potency [2] | outcome [3] | Potency [4] | Potency [5] | Potency [6] | outcome [7] | outcome [8] | outcome [9] | Potency [10] | Potency [11] | Potency [12] | Potency [13] | activation [14] 0.0625% | outcome [16]

N[C@@]1(C(=O)O)CC[C@@H](C(=O)O)C1
4.39%: viability change [15]
inactive: Potency [1] | Potency [2] | outcome [3] | Potency [4] | Potency [6] | Potency [17] | outcome [7] | outcome [8] | outcome [9] | Potency [10] | Potency [11] | Potency [12] | Potency [13] | Potency [18] | activation [14] -0.25% | Potency [15] | outcome [16]

C[N+](C)(C)CC#CCN1CCCC1=O
inactive: Potency [1] | Potency [2] | outcome [3] | Potency [4] | Potency [5] | Potency [6] | outcome [7] | outcome [8] | outcome [9] | Potency [11] | Potency [12] | Potency [13] | Potency [18] | Potency [15]
active: activation [14] 57.8%
2.69%: viability change [15]

COc1cc(CC(C)N)c(OC)cc1I (stereo unspecified)
inactive: Potency [1] | Potency [2] | outcome [3] | Potency [4] | Potency [5] | Potency [6] | outcome [7] | outcome [8] | outcome [9] | Potency [10] | Potency [11] | Potency [12] | Potency [13] | activation [14] 0.562% | Potency [15] | outcome [16]
-12.3%: viability change [15]

CC(C)(C)c1o[nH]c(=O)c1CC(N)C(=O)O (stereo unspecified)
8%: viability change [15]
inactive: Potency [1] | Potency [2] | outcome [3] | Potency [4] | Potency [6] | Potency [17] | outcome [7] | outcome [8] | outcome [9] | Potency [10] | Potency [11] | Potency [12] | Potency [13] | Potency [18] | Potency [15] | outcome [16]

NC(=O)c1ccc(OCC(O)CN2CC=C(c3ccc(F)cc3)CC2)cc1 (stereo unspecified)
16.7%: viability change [15]
inactive: Potency [1] | Potency [2] | outcome [3] | Potency [4] | Potency [5] | Potency [6] | outcome [7] | outcome [8] | outcome [9] | Potency [10] | Potency [11] | Potency [13] | Potency [18] | activation [14] 4.62% | Potency [15] | outcome [16]

O=S1(=O)N(CCN2CC=C(c3c[nH]c4cc(F)ccc34)CC2)c2cccc3c2N1CCC3
active: Potency [1] 0.465 µM | Potency [2] 1.47 µM | Potency [17] 39.8 µM | Potency [15] 23.1 µM
inactive: outcome [3] | Potency [4] | outcome [7] | outcome [8] | outcome [9] | Potency [10] | Potency [11] | Potency [13] | outcome [16]
-15.7%: viability change [15]
